Assay results reported in ChEMBL document CHEMBL3988442, “University of Dundee, Small-Polar-MMV Screening Library” (2021).
The whole screen tested about 48,000 compounds, of which about 13,000 (27%) showed an effect of 50% or more. This is one part of the list.

What follows are molecules tested on Wolbachia pipientis (assay: Anti-Wolbachia Cell-Based Screen). Details: 5 µM.
Format: functional
Set-up: scale not given: in the data most compounds retested in dose-response had high values
Cc1nc(CN2CCCC(NCCc3ccccc3Cl)C2)no1 (configuration not stated) was tested, and the “Percent Effect” value was -3.863%. For Cc1cnc(C(=O)NCc2ccc3c(c2)CCCN3C)cn1, the “Percent Effect” value was 101.2%. CNC(=O)Cc1noc(-c2cc3c(s2)CCC(C)(C)C3)n1 was tested, and the “Percent Effect” value was -4.639%. For Cc1nc(N2C[C@@H](CN3CCCN(C)CC3)[C@@H](CO)C2)c2ccsc2n1, the “Percent Effect” value was 13.06%. In the case of Cc1ccc(S(=O)(=O)NCCCN2CCC(O)CC2)cc1Cl, the “Percent Effect” value is reported as 11.47%. Cc1ccc([C@@H]2CN(S(=O)(=O)Cc3ccccc3)C[C@H]2N(C)C)cc1 was tested, and the “Percent Effect” value was 2.624%. With Cc1cn(-c2ccccc2)nc1NS(=O)(=O)c1cccc(C(=O)O)c1 the “Percent Effect” value was 12.37%. In the case of CCOC(=O)C1CCCCN1Cc1c[nH]nc1-c1ccc(F)cc1F (configuration not stated), the “Percent Effect” value is reported as -25.87%. For CCS(=O)(=O)NCCN1CCN(C(C#N)c2ccccc2)CC1 (configuration not stated), the “Percent Effect” value was 106.3%. For Cc1noc(C)c1C(=O)N1C[C@@H]2CCCO[C@@H]2[C@H](N(C)C)C1, the “Percent Effect” value was 3.092%. In the case of CCCN1CCC(c2nc3ccc(-c4ccncc4)cn3n2)CC1.O=C(O)C(F)(F)F.O=C(O)C(F)(F)F, the “Percent Effect” value is reported as 100.7%. CCOC(C)c1noc(CN2CCN(c3nnc(C)s3)CC2)n1 (configuration not stated) was tested, and the “Percent Effect” value was -0.8403%. For Cn1ccnc1C(NCc1csc(Br)c1)c1ccccc1 (configuration not stated), the “Percent Effect” value was -0.294%. With CCCN1CCC(N(C)C(=O)c2cc(C)nc3cc(F)ccc23)CC1 the “Percent Effect” value was 11.04%. With CCS(=O)(=O)c1ncc(CN2CCSCC2)n1CCc1ccccc1 the “Percent Effect” value was 0.5583%. With COCCNC(=O)NCc1ccc(OC(C)C)c(F)c1 the “Percent Effect” value was 2.22%. In the case of CC(C)N1CCc2onc(Cn3cccn3)c2C1, the “Percent Effect” value is reported as -7.292%. For CCc1noc(CS(=O)(=O)c2cccc(OC)c2)n1, the “Percent Effect” value was -12.89%. With CC(Cn1cccn1)NC(=O)NCCCN1CCCCCC1=O (configuration not stated) the “Percent Effect” value was -6.235%. In the case of Cc1cnn(CCCn2ncc(N3CCC(CN)C3)cc2=O)c1 (configuration not stated), the “Percent Effect” value is reported as -3.735%. Cc1cc(NC(=O)NCc2ccc(S(=O)(=O)N3CCCC3)s2)no1 was tested, and the “Percent Effect” value was -7.015%. For COC(=O)N1CCC2(CC1)N=C(CCC(C)C)NC2=O, the “Percent Effect” value was -0.8032%. In the case of CC(C(=O)N(Cc1ccc(F)cc1)CC(F)(F)F)S(C)(=O)=O (configuration not stated), the “Percent Effect” value is reported as 19.96%. In the case of CCCc1nnc(N[C@H](C)c2ccc(OC)cc2)o1, the “Percent Effect” value is reported as -12.73%. For CC1CCCCN1C(=O)CCn1cnc2sccc2c1=O (configuration not stated), the “Percent Effect” value was -3.502%. Cc1cnn(CC2CCCCN2C(=O)c2cc(C(N)=O)cs2)c1 (configuration not stated) was tested, and the “Percent Effect” value was 3.915%. With CN1CCC(N(C)CCC(=O)N2CCN(Cc3cccc(F)c3)CC2)C1 (configuration not stated) the “Percent Effect” value was -12.08%. For Cc1ncc(CNC(=O)CCc2cccc(F)c2)c(C2CCCN2C)n1 (configuration not stated), the “Percent Effect” value was 2.906%. With Cc1ccc(C2(O)CCN(Cc3nc(C)n4ccccc34)CC2)nc1 the “Percent Effect” value was -9.121%. CCOCc1nnc(NCc2ccsc2)o1 was tested, and the “Percent Effect” value was -11.46%. For Cc1cc(C)c(C#N)c(NCCn2cnnc2C(C)C)n1, the “Percent Effect” value was 112.6%. With CN1CC(c2cc(O)nc(NCc3ccc(Cl)cc3)n2)CC1=O (configuration not stated) the “Percent Effect” value was 70.24%. In the case of CC(C)N(Cc1cccc(F)c1)Cc1nc2c(cnn2C)c(=O)[nH]1, the “Percent Effect” value is reported as -9.693%. In the case of CCc1nnc(CN(C)c2nc(C3CCCC3)nc3c2cnn3C)o1, the “Percent Effect” value is reported as -12.86%. In the case of Cl.Fc1cccc(F)c1Cn1c(C2CCCNC2)cc2cccnc21 (configuration not stated), the “Percent Effect” value is reported as 125.8%. CC(C)c1noc(C(C)N2CCC(c3nc4ccccc4o3)CC2)n1 (configuration not stated) was tested, and the “Percent Effect” value was 1.795%. With CC(=O)Nc1nc(C2CCN(C(=O)Cc3ccccc3)CC2)cs1 the “Percent Effect” value was 87.03%. For CC1CN(c2ncnc3sccc23)CCN1c1nccs1 (configuration not stated), the “Percent Effect” value was 102.8%. With CC(=O)N1[C@H](Cn2cncn2)C[C@@H]2CN(c3ccc(C)nn3)CC[C@@H]21 the “Percent Effect” value was 0.7192%. For CNC(=O)C1CCN(c2nccc(CCC(F)(F)F)n2)C1 (configuration not stated), the “Percent Effect” value was -10.68%. In the case of Cc1cccc(C(=O)N2CCCCC2c2ccc(CN(C)C)cc2)n1 (configuration not stated), the “Percent Effect” value is reported as -0.9167%. c1cncc(CNc2cccc(OCCN3CCCCC3)c2)c1 was tested, and the “Percent Effect” value was 1.449%. In the case of CC(C)CCNC(=O)CCc1ccnc2ccccc12, the “Percent Effect” value is reported as -1.133%. For O=C(c1cccc(-n2cccn2)c1)N1CCCOC(Cn2cccn2)C1 (configuration not stated), the “Percent Effect” value was 8.514%. In the case of COCCOCc1cccc(NC(=O)N2CCCC2c2ccncc2)c1 (configuration not stated), the “Percent Effect” value is reported as 1.869%. With Cc1nc(C)n(CC2CCCN2Cc2ccc(F)cc2C#N)n1 (configuration not stated) the “Percent Effect” value was -2.788%. In the case of O=C(NCCNc1ccc(C(F)(F)F)cn1)c1ccoc1, the “Percent Effect” value is reported as 28.2%. For COCCn1c2c(ccc1=O)CCN(C(=O)CC1CC1)CC2, the “Percent Effect” value was 117%. For CC(=O)N1CCC2(CC1)CN(C(C)C)c1ccc(F)cc12, the “Percent Effect” value was 93.83%. CCn1ccnc1CN1CCN(CCOc2cccc(C#N)c2)CC1 was tested, and the “Percent Effect” value was -6.749%. In the case of CN(C)C(=O)c1nc2c(s1)CCN(C(=O)c1ccc(Cl)cc1)CC2, the “Percent Effect” value is reported as -17.04%. For Cc1n[nH]c(C)c1NC(=O)CN1CCN(c2nccs2)C(C)C1 (configuration not stated), the “Percent Effect” value was 95.63%. For CS(=O)(=O)CCC(=O)N1CCC(c2cccc(F)c2)C1 (configuration not stated), the “Percent Effect” value was -0.1646%. CC(=O)Nc1nc(C(=O)NC(C)c2ccc(C#N)cc2)cs1 (configuration not stated) was tested, and the “Percent Effect” value was 80.7%. For O=C(CCNC(=O)C1CCCC1)NCc1ccccc1Cn1cncn1, the “Percent Effect” value was 1.009%. With O=S(=O)(CCc1ccccc1)Cc1nc(C2CC2)no1 the “Percent Effect” value was 20.48%. CNC(=O)[C@@H]1CC[C@@H]2[C@@H](CCN2Cc2cn(C)c3ccccc23)O1.O=C(O)C(F)(F)F was tested, and the “Percent Effect” value was 12.94%. O=C1CO[C@@H]2CN(S(=O)(=O)c3ccccc3)C[C@H]2N1CC1CC1 was tested, and the “Percent Effect” value was -2.601%. For Cc1nc(C(Cc2ccsc2)NC(=O)CCN2CCOCC2)sc1C (configuration not stated), the “Percent Effect” value was 158.4%. With Cc1noc(C)c1CN1CCc2ncnc(-c3ccncc3)c2CC1.O=C(O)C(F)(F)F.O=C(O)C(F)(F)F the “Percent Effect” value was 90.01%. Cc1nc(C)n(CC2CCCN2CC(=O)N(C)Cc2ccc(C)o2)n1 (configuration not stated) was tested, and the “Percent Effect” value was 1.913%. Cc1ccc(N2CCCC(NCC(=O)Nc3cc(C)nn3C)C2)nn1 (configuration not stated) was tested, and the “Percent Effect” value was 95.11%. With Fc1cccc(N2CCCC3(CN(Cc4ccccn4)CCO3)C2)c1.O=C(O)C(F)(F)F.O=C(O)C(F)(F)F.O=C(O)C(F)(F)F (configuration not stated) the “Percent Effect” value was -3.088%. Cc1cc(CN2CCCC(NS(C)(=O)=O)C2)ccc1-n1cncn1 (configuration not stated) was tested, and the “Percent Effect” value was 11.85%. For CSCCC(Nc1nc(C)cc(C)n1)C(=O)NC(C)(C)CO (configuration not stated), the “Percent Effect” value was 99.02%. With O=C(c1c[nH]nn1)N1CCN(C(c2ccccc2)C(F)(F)F)CC1 (configuration not stated) the “Percent Effect” value was 0.659%. Nc1nc2nc(C3CCCN(C(=O)c4cnccn4)C3)ccc2s1 (configuration not stated) was tested, and the “Percent Effect” value was 126%. In the case of COc1ccc(C)cc1CN(Cc1nc(C)c(C)o1)C1CCN(C)C1 (configuration not stated), the “Percent Effect” value is reported as -12.97%. In the case of CCNc1ncc(C(=O)NC2CCc3ccccc3C2)cn1 (configuration not stated), the “Percent Effect” value is reported as 2.788%. O=C(NC1(c2cccc(F)c2)CCOCC1)c1ccccn1 was tested, and the “Percent Effect” value was 10.14%. For Cc1ccc2c(c1)OC(C)CN2C(=O)CCc1cscn1 (configuration not stated), the “Percent Effect” value was -1.954%. In the case of CCOc1cccc(C(C)NCc2ccc(OC)c(OC)c2OC)c1 (configuration not stated), the “Percent Effect” value is reported as 2.292%.
